The record followed here is publication PMC4336329 (PLoS ONE, 2015).

Out of some 310,000 compounds screened, about 2,200 (0.71%) showed an effect of 50% or more. Effects have a minus sign here. For the sample, strong results were picked, then their nearest neighbours and some compounds at random.

The target of the assay is human ether-à-go-go-related gene (hERG) potassium channel (human, UniProt Q12809). The assay is described as follows: primary screen, population patch clamp on CHO cells stably expressing hERG; higher = less effect of the substance.
Chain of human ether-à-go-go-related gene (hERG) potassium channel (Q12809 whole entry, looked up): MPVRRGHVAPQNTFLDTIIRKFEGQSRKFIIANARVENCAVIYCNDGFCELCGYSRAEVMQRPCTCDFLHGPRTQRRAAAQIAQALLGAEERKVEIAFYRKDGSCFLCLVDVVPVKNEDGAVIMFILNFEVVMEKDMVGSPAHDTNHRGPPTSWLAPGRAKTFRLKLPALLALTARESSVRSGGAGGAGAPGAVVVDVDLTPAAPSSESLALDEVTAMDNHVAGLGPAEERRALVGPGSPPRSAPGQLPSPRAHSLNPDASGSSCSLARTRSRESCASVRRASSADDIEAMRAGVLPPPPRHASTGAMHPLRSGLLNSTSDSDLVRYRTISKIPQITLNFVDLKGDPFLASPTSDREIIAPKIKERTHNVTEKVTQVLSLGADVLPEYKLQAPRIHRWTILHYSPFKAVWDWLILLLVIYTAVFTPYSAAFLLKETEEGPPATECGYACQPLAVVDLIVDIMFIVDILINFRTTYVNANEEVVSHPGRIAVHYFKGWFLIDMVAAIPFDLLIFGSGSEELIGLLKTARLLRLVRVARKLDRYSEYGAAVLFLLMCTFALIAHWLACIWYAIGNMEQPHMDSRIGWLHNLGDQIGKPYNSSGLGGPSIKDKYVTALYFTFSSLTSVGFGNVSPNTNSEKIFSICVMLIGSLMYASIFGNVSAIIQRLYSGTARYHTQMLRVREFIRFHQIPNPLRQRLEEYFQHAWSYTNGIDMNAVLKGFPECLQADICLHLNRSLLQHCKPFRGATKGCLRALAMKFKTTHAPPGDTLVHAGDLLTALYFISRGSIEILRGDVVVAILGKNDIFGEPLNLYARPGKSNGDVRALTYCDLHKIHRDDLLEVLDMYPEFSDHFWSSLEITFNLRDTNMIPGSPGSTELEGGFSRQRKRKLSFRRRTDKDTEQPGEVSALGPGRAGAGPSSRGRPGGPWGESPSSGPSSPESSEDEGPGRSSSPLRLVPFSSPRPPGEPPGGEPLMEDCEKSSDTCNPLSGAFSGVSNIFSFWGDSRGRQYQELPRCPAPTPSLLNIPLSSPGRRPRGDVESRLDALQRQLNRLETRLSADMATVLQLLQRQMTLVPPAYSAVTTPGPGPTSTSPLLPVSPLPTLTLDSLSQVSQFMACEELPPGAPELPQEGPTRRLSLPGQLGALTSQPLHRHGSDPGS
Take `Cc1ccccc1-c1noc(CCC(=O)NCCc2ccccc2)n1`: the “hERG current change (%, negative = inhibition) at 1uM” value worked out at 10.4%.
In the case of `Cc1ccc(-n2cc(CN3CCC(CO)(Cc4cccc(C(F)(F)F)c4)CC3)cn2)cc1`, the “hERG current change (%, negative = inhibition) at 1uM” value is -64.3%.
For `Cc1cccc(NC(=O)CCN2CCN(C)CC2)c1.Cl`, the “hERG current change (%, negative = inhibition) at 1uM” value is listed as 14.1%.
The same measure for `CCCCCCCCCCCCCCCC[N+](C)(C)CCN(Cc1ccc(OC)cc1)c1ncccn1.[Br-]`: -61.5%; for `COc1ccc(CN2CCCC(C(=O)c3cccc(Cl)c3)C2)cc1` (centres unmarked): -7.39%.
The figure for `Cc1oc(-c2cccc(Cl)c2)nc1CN1CCC(C(=O)NCc2ccco2)CC1` is -70.4%; for `O=C(NCc1cccs1)c1ccccc1` it is 7.23%.
The same measure for `COc1ccc2c3c(c(=O)oc2c1OCC(=O)O)CCCC3`: 23.8%; for `Cc1ccc(N(CC(O)CN2CCCC2)S(=O)(=O)c2ccccc2)cc1` (centres unmarked): -47.4%; for `COc1ccc(N2CCN(CCCNC(=O)C(=O)c3c(C)n(C)c4ccccc34)CC2)cc1`: -9.85%.
Consider `CCOC(=O)N1CCN(Cc2nc(N)nc(Nc3ccc(C)cc3)n2)CC1`, for which the “hERG current change (%, negative = inhibition) at 1uM” value worked out at -37%.
The figure for `COC(=O)CN1C(=O)Nc2ccc(Cl)cc2C1c1ccccc1` (centres unmarked) is 22.6%.
For the molecule `CN(C)C(=O)C1C2NC(=S)N(c3ccccc3)C1(C)Oc1ccccc12` (centres unmarked), the “hERG current change (%, negative = inhibition) at 1uM” value is recorded as 2.05%.
The same measure for `COc1ccc(NC(=O)CN2CCN(CC(=O)Nc3ccc(OC)cc3)CC2)cc1`: -85.6%.
As for `Cc1ccc(C(=O)Nc2cccc(C(F)(F)F)c2)cc1NC(=O)c1csc(-c2ccncc2)n1`, the “hERG current change (%, negative = inhibition) at 1uM” value was -17.1%.
In the case of `Cc1ccc2c(Cl)c(C(=O)NC3CC3)sc2c1`, the “hERG current change (%, negative = inhibition) at 1uM” value stood at 9.87%.
The figure for `CCOc1ccc(NC(=O)CCNC(=O)Cn2cnc3ccccc3c2=O)cc1` is 18.9%; for `O=C(COC(=O)c1ccccn1)NC(=O)c1ccccc1` it is -5.45%; for `CCOC(=O)N1CCN(CC(=O)Nc2ccc(F)c(F)c2)CC1` it is 8.59%.
The same measure for `Cc1cc(C(=O)OCC(=O)N2C(C)CCCC2C)c(C)o1` (centres unmarked): 9.75%; for `O=C(CN(Cc1ccccc1)S(=O)(=O)c1ccc(F)cc1)NCc1ccncc1`: -9.19%.
The figure for `COc1ccc(-n2nc3c(N4CCC(C(=O)NCCc5ccco5)CC4)nnc(C)c3c2C)cc1` is 19.1%.
`CCCCCCCCCCOC(=O)Cn1c(COc2ccccc2C)[n+](C)c2ccccc21.[Cl-]`: the “hERG current change (%, negative = inhibition) at 1uM” value came out at -18%.
The figure for `CC(=O)Nc1ccc(OS(=O)(=O)c2ccc(Cl)cc2)cc1` is -1.62%; for `O=S(=O)(c1cccc(-c2nnc(SCc3nc4ccccc4s3)o2)c1)N1CCOCC1` it is -2.26%.
The figure for `Cc1ccc(C(=O)N/C(=C\c2ccc(-c3ccccc3[N+](=O)[O-])o2)C(=O)NCCCN2CCOCC2)cc1` is -11.2%; for `CS(=O)(=O)O.c1ccc(-c2ccc3c(c2)c2c4n3CCN=C4CCC2)cc1` it is 2.12%; for `Cc1cc(C)nc(/N=C(\N)Nc2ccc(SC(F)F)cc2)n1` it is -52.9%.
Consider `O=c1[nH]ncn1-c1ccccc1C(F)(F)F`, for which the “hERG current change (%, negative = inhibition) at 1uM” value was found to be 10.3%.
The figure for `CCCn1c(N)c(C(=O)CN(C)CC(=O)Nc2cccc(F)c2)c(=O)[nH]c1=O` is -73.1%; for `CS(=O)(=O)Nc1ccc(C(=O)N2CCN(c3ccccc3)CC2)cc1` it is -31.4%.
Consider `COc1ccc(C(=O)C2CCN(C(=O)c3ccc(OC)cc3)CC2)cc1`, for which the “hERG current change (%, negative = inhibition) at 1uM” value is -76%.
The figure for `Cc1cccc(N2CCN(C(=O)Cn3nc(Cc4ccncc4)c4ccccc4c3=O)CC2)c1C` is 3.71%; for `COc1ccc(C(=O)NC2CCCCCC2)cc1OC1CCN(C(C)=O)CC1` it is 7.33%.
The figure for `C/C(=N/OCO/N=C(\C)c1ccc(F)cc1F)c1ccc(F)cc1F` is 21.9%; for `COc1ccc(-c2c[n+](CC(=O)c3ccccc3)c3n2CCCCC3)cc1.[Br-]` it is 13.7%.
On to `CCOc1ccc(OCCN2CCCCC2)cc1.O=C(O)C(=O)O`, for which the “hERG current change (%, negative = inhibition) at 1uM” value is -4.9%.
Turning to `Cc1ccc(NC(=O)Cn2cnc3ccccc32)cc1C`, the “hERG current change (%, negative = inhibition) at 1uM” value is recorded as 6.29%.
Consider `CC1(C)Cc2c(cnn2-c2ccccc2)C(NC(=O)CCc2ccc(=O)[nH]n2)C1` (centres unmarked), for which the “hERG current change (%, negative = inhibition) at 1uM” value is given as 8.83%.
As for `COc1ccc(-c2cc(=[NH+]c3ccccc3)c3cc(C)ccc3o2)cc1.[O-][Cl+3]([O-])([O-])[O-]`, the “hERG current change (%, negative = inhibition) at 1uM” value came to 14%.
In the case of `N=c1c(S(=O)(=O)c2ccc(Cl)cc2)cc2c(=O)n3ccccc3nc2n1Cc1ccco1`, the “hERG current change (%, negative = inhibition) at 1uM” value is listed as 14%.
The same measure for `N#Cc1nc(COc2cccc(Cl)c2)oc1NCc1ccncc1`: -53.8%; for `CC(=O)c1coc2ccc(OCC(=O)O)cc12`: -0.294%; for `O=C(Nc1ccnn1C1CCN(Cc2ccccc2OC(F)F)CC1)c1cccnc1`: 2.05%.
As to `CN(C)CCNC(=O)/C(=C/c1ccc(-c2ccc(Cl)cc2)o1)NC(=O)c1ccccc1`, the “hERG current change (%, negative = inhibition) at 1uM” value is -82%.
The figure for `CCC1CCCN1Cn1cnc2c([nH]c3ccc(Cl)cc32)c1=O` (centres unmarked) is -70.9%; for `COc1ccc(/C=C2\SC(=S)N(N3CCOCC3)C2=O)c(OC)c1` it is 10.2%.
